# Rows were chosen to be rich in hits. Some 2% of all compounds tested hit in one or more screens of this group.
# KCNH2 WT inh: inhibitors of human wildtype KCNH2 potassium channel | U2OS, BacMam KCNH2, thallium flux FluxOr; hits give low values | Q12809 | AID 720551 | activity change, % at 1.84 µM | actives 0.37% (n = 340,000);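 active = maximum activity change below -70%; inconclusive = maximum activity change between -70% and -50%; inactive = maximum activity change above -50%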
#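 U2OS cells were transduced with wild-type KCNH2 virus (2.03 x 10^8 / mL) for 4 h at room temperature, then cultured overnight at 37 C. Thallium flux was read with FluxOr dye. Rate constants were normalized to DMSO controls.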
# KDM4E inh: blocks human JMJD2E demethylase activity; AID 2147; actives 1.6% (n = 230,000); B2RXH2; Potency, µM (top dose mostly 57.1 µM), for the others: at the highest dose activity change, negative = inhibition, actives largely listed as inhibitors; JMJD2E catalytic domain, FDH-coupled NADH fluorescence (FDH is formaldehyde dehydrogenase);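 also: potency is read from the fitted curve at half-maximal effect; 0% = wells with enzyme and -100% = buffer wells without enzyme; nearly all actives have a fitted effect of over 50% in size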
# Target sequence (B2RXH2 1-337 limits assumed): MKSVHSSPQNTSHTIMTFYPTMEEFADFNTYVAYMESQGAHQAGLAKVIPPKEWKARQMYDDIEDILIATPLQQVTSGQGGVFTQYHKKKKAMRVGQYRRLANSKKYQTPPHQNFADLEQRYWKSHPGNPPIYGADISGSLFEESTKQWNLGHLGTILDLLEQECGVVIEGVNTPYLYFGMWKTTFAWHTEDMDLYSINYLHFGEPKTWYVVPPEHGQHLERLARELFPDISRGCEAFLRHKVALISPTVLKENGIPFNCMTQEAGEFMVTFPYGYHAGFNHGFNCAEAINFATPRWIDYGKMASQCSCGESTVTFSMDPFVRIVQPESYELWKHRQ
# KCNH2 3.1 inh: blocks the human KCNH2 3.1 channel isoform. U2OS KCNH2 3.1, thallium flux FluxOr; hits give low values. activity change, % (tested at about 1.8 µM). actives 0.95% (n = 340,000);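 active = maximum activity change below -70%; inconclusive = maximum activity change from -70% to -50%; inactive = maximum activity change above -50%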;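 also: thallium influx rate constant from kinetic fluorescence after stimulation buffer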
#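 Measured as rate of thallium-driven FluxOr signal in transduced U2OS cells carrying the 3.1 channel, read kinetically for 2 min upon stimulation; values are rate constants scaled to DMSO control wells.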
# CtBP-E1A blk: blocks the CtBP interaction with E1A. AlphaScreen GST-E1A/His-CtBP binding, 1536-well; hits give low values. activity change, % (test concentration not listed). actives 0.49% (n = 340,000)
#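 In 5 uL wells, 23 nL compound meets equimolar GST-E1A and His-CtBP (5X stock 125 nM each) for 2 h, 37 °C. Beads (5X, 50 ug/mL) then 1 h, 37 °C, dark.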
# Six1-Eya2 inh: Six1/Eya2 interaction inhibition | activity change, % (test concentration not listed) | AID 651725 | AlphaScreen GST-Six1/His-Eya2 binding, biochemical; hits give low values | Q15475+O00167 | actives 0.56% (n = 360,000)
#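 AlphaScreen luminescence read after one hour at 37 °C in darkness. Pin-transferred compounds met GST-Six1 and His-Eya2 protein (5X stock 250 nM/500 nM) plus glutathione donor and Ni-chelate acceptor beads (5X, 50 ug/mL).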
# Active calls of the source: *; ? = inconclusive; / = not tested or not shown; ! = not active in a repeat. Rule as the data show it, unless noted: active = activity change below about -65%; inconclusive = mostly about -30% to -63%; inactive = weaker than that. Unless noted, % is scaled to controls: 0 for no effect and ±100 for the full control effect.
SMILES,KCNH2 WT inh,KDM4E inh,KCNH2 3.1 inh,CtBP-E1A blk,Six1-Eya2 inh
CCOCC(=O)N1CCN(c2ccc([N+](=O)[O-])cc2)CC1,-95.5*,-4.7%,-73.2*,22.3,13.6
CC1=C/C(=N\OS(=O)(=O)c2ccccc2)C(C(C)C)=CC1=O,11.0,3.98µM*,-2.1,0.9,-11.6
Oc1c(C(c2ccccc2Cl)N2CCCC2)ccc2cccnc12 (stereo unspecified),-3.6,?,6.9,/,?
Cc1c(C)c2c(OCC(=O)N3CCC[C@H]3C(=O)O)cc3c(c2oc1=O)CCC(C)(C)O3,1.8,/,-1.2,?,-85.2*
CCOc1ccc(N(CC(=O)NC2CCCC2)C(=O)CCC(=O)Nc2nccs2)cc1,5.0,/,10.4,5.5,6.5
Cc1onc(-c2ccccc2)c1C(=O)NC(=S)NNC(=O)c1ccc(O)cc1O,-0.6,11.2µM*,21.5,-13.6,-93.4*
CCOc1ccc(NC(=O)COC(=O)CCCc2c[nH]c3ccccc23)cc1,0.1,-11.8%,-6.1,-18.1,-14.9
Cc1c(C)n(CC(O)CNc2ccccc2)c2ccccc12 (stereo unspecified),4.8,17.8µM*,1.6,-2.6,-21.0
CCC(C(=O)NC1CC(C)(C)NC(C)(C)C1)c1ccccc1 (stereo unspecified),5.8,/,6.2,/,12.1
COc1ccc(C2CC(=O)N3CN(c4ccc(C)c(Cl)c4)CSC3=C2C#N)cc1OC (stereo unspecified),-2.3,12.6µM*,-11.1,2.2,5.2
CC(C)C(N)c1csc(Nc2ccc(C(F)(F)F)cn2)n1 (stereo unspecified),/,/,/,?,-21.0
S=c1nc(-c2ccccn2)c(-c2ccccn2)n[nH]1,/,/,/,-88.8*,-83.2*
c1nnn(C23CC4CC(CC(C4)C2)C3)n1,-0.8,2.9%,-6.7,11.7,5.4
COC(=O)CSc1nnc(Cc2ccccc2)n1-c1ccc(C)cc1,-2.7,7.7%,-98.3*,2.5,2.0
O=C(N/N=C/c1sc(=O)[nH]c1-[n+]1ccc2ccccc2c1)c1ccccc1[O-],-16.7,/,-3.3,-75.2*,?
Cc1ccc(O)c(/C=N/NC(=O)CN2CCCC2)c1,0.4,/,-8.5,/,-65.2*
O=C(CCCCCn1c(=S)[nH]c2cc3c(cc2c1=O)OCO3)NCCc1ccccc1,-13.3,/,-87.3*,/,3.3
COCCNc1nnc(SCC(=O)NC(=O)c2ccc(Cl)cc2)s1,-1.7,/,1.1,0.3,3.7
CN(C)CCCN(C(=O)/C=C/c1cccs1)c1nc2c(F)cccc2s1,-44.5,1.9%,-116.6*,-16.9,17.2
CC1CCN(C(=O)CN2C(=O)NC3(CCCCCC3)C2=O)CC1,4.8,/,4.3,-3.9,2.6
CCCN1CCC(=O)N([C@H](CO)Cc2ccccc2)CC1,-8.5,/,-8.9,-9.2,-10.8
COC(=O)c1ccccc1NC1=C/C(=N\S(=O)(=O)c2cccs2)c2ccccc2C1=O,5.4,?,-3.7,?,-84.0*!
CCCCCCN1C=C/C(=C\C=C(C#N)C#N)c2ccccc21,-147.7*,3.1%,-105.4*,?,?
Cc1ccc(C)c(N=Nc2ccc(O)c3ncccc23)c1,-0.3,?,23.2,?,?
COc1ccc(OC)c(NC(=O)CC(NCCC2=CCCCC2)C(=O)O)c1 (stereo unspecified),/,-0.7%,/,/,/
SMILES,KCNH2 WT inh,KDM4E inh,KCNH2 3.1 inh,CtBP-E1A blk,Six1-Eya2 inh
O=C1C(NS(=O)(=O)c2cccs2)=C(N2CCOCC2)C(=O)c2ccccc21,-6.1,-28.3%,-5.9,-16.4,-11.2
CCOc1ccc(N2CC(O)(c3ccc(F)cc3)[N+]3=C2CCCC3)cc1 (stereo unspecified),-49.0,-4.9%,-104.4*,-2.7,3.6
COc1cc(/C=C(\C#N)C(=O)Nc2cccc(C(=O)O)c2)ccc1OCc1ccc(Cl)cc1,-91.5*,/,-11.5,13.0,13.8
CC(=O)c1ccc2noc(-c3cccc(F)c3)c2c1,6.8,/,-82.8*,1.6,-2.8
O=C1CCN(CCc2ccccc2)CCN1[C@H](COc1ccccc1)Cc1ccccc1,-256.8*,/,-100.3*,3.7,-12.9
OC(COc1ccc2ccccc2c1)CN1CCN(c2ccc(F)cc2)CC1 (stereo unspecified),-6.1,-13.1%,-74.0*,-1.9,-8.9
CCC(=O)Nc1ccnc(-c2cccnc2)n1,4.8,1.6%,-107.7*,-0.4,-2.5
Cc1sc2ncnc(N/N=C/c3cccc(O)c3)c2c1C,-11.5,0.9%,9.0,-24.1,?
O=C(Cn1ncc(Cl)c(Cl)c1=O)N1CCN(Cc2ccccc2)CC1,-18.2,-4.1%,12.7,7.8,-6.6
Cn1ccnc1C(=O)Cc1ccc([N+](=O)[O-])cc1,2.5,/,1.1,-85.4*,2.1
Nc1ccc2ncccc2c1,2.0,?,-117.8*,-3.1,1.2
CC(C)OC(=O)CC1C(=O)NCCN1C(=O)COc1ccc(C(C)(C)C)cc1 (stereo unspecified),6.9,/,1.2,0.6,9.9
Cc1ccnc(NC(=O)CCC(=O)N(CC(=O)NC(C)(C)C)c2ccc(F)c(Cl)c2)c1,-3.1,-0.5%,-87.4*,-7.7,-10.9
COC(=O)C(CCCCNC(=O)c1ccc([N+](=O)[O-])cc1)NC(=O)c1ccc([N+](=O)[O-])cc1 (stereo unspecified),?,1.1%,-92.9*,-4.8,8.1
CCCC(=O)NC(c1ccccc1)c1ccc2cccnc2c1O (stereo unspecified),-261.9*,/,-4.4,-91.4*,-66.3*
CCc1c(C)nc2[nH]nc(-c3ccccc3C)n2c1=O,-0.5,?,-192.7*,-12.3,-9.5
O=C(Nc1nnc(S(=O)(=O)N2CCCCCC2)s1)c1ccccc1Cl,-3.8,/,-76.2*,6.2,-1.9
CCOC(=O)c1c(C2CC2)csc1NC(=O)COC(=O)c1ccc[n+]([O-])c1,-2.8,5.2%,13.0,-9.3,0.0
COc1cccc(-c2onc3ccc(C(C)=O)cc23)c1,3.9,/,7.6,1.9,4.7
COc1ccc(OC)c(/C=C/C(=O)Oc2ccc(C(C)=O)cc2)c1,13.1,/,12.2,-88.3*,-23.3
COc1ccc(/C=C2\CCC(C3CCCC3)C2=O)cc1Cn1nc(C)cc1C (stereo unspecified),-16.4,10.0%,-26.1,-4.4,11.6
Cc1ccc(N/C=C/C(=O)c2ccccc2)cc1Br,-7.7,/,-6.8,/,1.0
CS(=O)(=O)c1ccc(-c2cc(NC=O)c3ncc(-c4ccc(F)cc4)n3c2)cc1,/,/,/,-3.5,-8.7

# Screening results (PubChem)
